Data on 39 compounds can be found in PubChem BioAssay (NCI).

Each structure is given as a SMILES string. About 83,000 compounds went through this panel and 20% of them were active in at least one assay; those are over-represented in the sample as a whole.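 Method: cells in 96-well plates; compound added at one concentration; 48 h incubation; percent growth measured; values under 10 scored active.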 Values without a mark were called inactive. Active and inactive are the calls of the source.

The first assay relates to CAKI-1 renal. The experiment in a line: NCI-60 one-dose screen, 48 h (100 = growth as untreated, 0 = no growth, -100 = all killed). The conditions noted are these: 10 µM unless noted.
For `Cc1ccc(C)c2c1SC1=NNC(Oc3ccc(Cl)cc3)=C(C#N)C(=N)N12`, the growth was 87.4%.

For `CCOC(=O)C(Cc1ccccc1)n1c(O)c(/C=N/c2ncc(Cc3ccc(Cl)cc3Cl)s2)sc1=S` (configuration not stated), the growth is 12.7%.

Regarding `COc1ccc(-c2cnc(-c3ccncc3-c3cccc(OC)c3)o2)cc1`, the growth was 32%.

Take `Cc1ccc(OC2=C(C#N)C(=N)N3C(=NN2)Sc2c(C)ccc(C)c23)cc1`: the growth is 86%.

Consider `O=C(Nc1ccncc1)C(=O)c1cn(S(=O)(=O)c2cccc(Cl)c2F)c2ccccc12`, for which the growth was 68.3%.

Turning to `CN1C(=O)NC(Cc2c[nH]c3c(Cl)cccc23)C1=O` (configuration not stated), the growth was 125%.

Take `COc1ccc(C(=O)OC2C(OC3C(O)COC(O[C@H]4C[C@H]5[C@@H]6CC=C7C[C@@H](O)CC[C@]7(C)[C@H]6CC[C@]5(C)[C@H]4[C@H](C)C(=O)CCC(C)C)C3OC(C)=O)OCC(O)C2O)cc1` (some centres not stated): the growth was -31.1% (active).

On to `C[C@@H]1N=C(c2ccc3ccccc3c2)Nc2nc3ccccn3c2C1=O`, for which the growth was 38.5%.

Take `O=[N+]([O-])c1ccc(N=Nc2c(NNc3ccc([N+](=O)[O-])cn3)cc(S(=O)(=O)O)c3ccccc23)nc1`: the growth was 64.1%.

On to `CS(=O)(=O)c1ccc(C(=O)N/N=C/c2ccccc2Cl)cc1`, for which the growth is 97.8%.

Regarding `CC1=C(O)C(=O)CC1`, the growth is 90.9%.

`O=C(N/N=C/c1ccc([N+](=O)[O-])cc1)c1ccccc1Nc1ccnc(C(F)(F)F)c1`: the growth was 76.4%.

Consider `Cc1ccc(C(CN(C)C)C(=O)c2ccccc2)cc1` (configuration not stated), for which the growth was 52.4%.

As to `CN1CCC2(CC1)N=C(SCC(=O)Nc1cnc3ccccc3c1)C(c1ccc(Br)cc1)=N2`, the growth is 8.73% (active).

Turning to `Nc1c(C(=O)C[C@@H](N)CO)ccc2c1C(=O)CCO2`, the growth was 29.8%.

On to `Cc1ccncc1NC=O`, for which the growth is 95.8%.

For the compound `Cc1c2c(cc3c1[nH]c1ccccc13)C=NCC2`, the growth is 92.9%.

Consider `O=S1(=O)NCCCN1CCNc1nccc(-c2c(-c3cccc(O)c3)nc3sccn23)n1`, for which the growth was 67.4%.

For the compound `CCc1c(C)c2ccc(O)c(-c3cc(-c4ccccc4)c(C#N)c(=O)[nH]3)c2oc1=O`, the growth was 70%.

As to `COc1ccc2nc3cc(Cl)ccc3c(NC(=O)CSc3ccc(Cl)cc3)c2c1`, the growth is -90.8% (active).

As to `C=CC(=O)N1CN(C(=O)C=C)CN(C(=O)C=C)C1`, the growth is 3.54% (active).

As for `CCCC(CCC)(C(N)=O)C(=O)O`, the growth is 95.3%.

Take `C=CCCCCOc1cccc(/C=C2\N=C3SCCCN3C2=O)c1`: the growth was 92.6%.

For the next assay, the system named is A498 renal. The description is as above. The conditions noted are these: 10 µM unless noted.
Turning to `COc1ccc(NC(=O)c2sc3c(=O)[nH]c(C(F)(F)F)nc3c2C)cc1`, the growth was 108%.

Turning to `O=C(Nc1cccc(Cl)c1)Nc1ccccc1Cl`, the growth was 63.4%.

For `NC(=O)N/N=C\c1ccc([N+](=O)[O-])o1`, the growth is 90.1%.

On to `CCN(CC)Cc1cc(Nc2ccnc3ccc(OC)cc23)ccc1O`, for which the growth is 45.6%.

Regarding `CC(C)(C)c1nn(-c2ccccc2)c2c1C(=O)CSC(c1ccc3c(c1)OCO3)N2` (configuration not stated), the growth is 113%.

Turning to `CN(C)N1C(=O)c2c(Cl)c(Cl)c(Cl)c(Cl)c2C1=O`, the growth was 106%.

For the compound `O=c1c2cc(Cl)ccc2oc2ccc(OCCCCCN3CCCCC3)cc12`, the growth is 75.6%.

Regarding `C=CCOc1ccc2c(C)cc(=O)oc2c1`, the growth was 71%.

For `O=C(CSc1nc2c(n1Nc1ccccc1)-c1ccccc1SC2)Nc1nccs1`, the growth is 77%.

In the case of `CCNC(=O)c1ccc2c(c1)nc(-c1ccc(Cl)cc1)n2-c1cc(C(C)(C)C)[nH]n1`, the growth was 57.9%.

For `CC(C)CC1NC(=O)C(CC(C)C)N(CO)C1=O` (configuration not stated), the growth is 95.9%.

`CCn1c(=O)c(C(=O)NCCCO)c(O)c2ccccc21`: the growth was 109%.

Turning to `COc1cc(NCC(O)CN(CC(C)C)CC(C)C)c2ncccc2c1` (configuration not stated), the growth is 70%.

Take `CC(=O)Nc1ccc(/C=N/N2CCCCCC2)cc1`: the growth was 108%.

Take `O=c1oc2ccccc2cc1-c1cc(-c2ccc(-c3cc(-c4cc5ccccc5oc4=O)nc(-c4cc5ccccc5oc4=O)c3)cc2)cc(-c2cc3ccccc3oc2=O)n1`: the growth is 98.1%.

As to `CCN(CC)c1ccc(/C=N/N=C(N)N)cc1`, the growth was 43.9%.

For the compound `Cc1ccc(C)c2c1SC1=NNC(Oc3ccc(Cl)cc3)=C(C#N)C(=N)N12`, the growth is 87.1%.

In the case of `CCOC(=O)C(Cc1ccccc1)n1c(O)c(/C=N/c2ncc(Cc3ccc(Cl)cc3Cl)s2)sc1=S` (configuration not stated), the growth was -27.3% (active).

Consider `COc1ccc(-c2cnc(-c3ccncc3-c3cccc(OC)c3)o2)cc1`, for which the growth was 35.3%.

`Cc1ccc(OC2=C(C#N)C(=N)N3C(=NN2)Sc2c(C)ccc(C)c23)cc1`: the growth was 94.9%.

As for `O=C(Nc1ccncc1)C(=O)c1cn(S(=O)(=O)c2cccc(Cl)c2F)c2ccccc12`, the growth was 72%.

With `CN1C(=O)NC(Cc2c[nH]c3c(Cl)cccc23)C1=O` (configuration not stated), the growth was 106%.

Take `COc1ccc(C(=O)OC2C(OC3C(O)COC(O[C@H]4C[C@H]5[C@@H]6CC=C7C[C@@H](O)CC[C@]7(C)[C@H]6CC[C@]5(C)[C@H]4[C@H](C)C(=O)CCC(C)C)C3OC(C)=O)OCC(O)C2O)cc1` (some centres not stated): the growth was -82.2% (active).

For the compound `C[C@@H]1N=C(c2ccc3ccccc3c2)Nc2nc3ccccn3c2C1=O`, the growth is 47.3%.

Turning to `O=[N+]([O-])c1ccc(N=Nc2c(NNc3ccc([N+](=O)[O-])cn3)cc(S(=O)(=O)O)c3ccccc23)nc1`, the growth is 77.2%.

`CS(=O)(=O)c1ccc(C(=O)N/N=C/c2ccccc2Cl)cc1`: the growth is 91.3%.

Regarding `CC1=C(O)C(=O)CC1`, the growth was 83.7%.

As to `O=C(N/N=C/c1ccc([N+](=O)[O-])cc1)c1ccccc1Nc1ccnc(C(F)(F)F)c1`, the growth was -26.1% (active).

Turning to `Cc1ccc(C(CN(C)C)C(=O)c2ccccc2)cc1` (configuration not stated), the growth is 60.6%.

Turning to `CN1CCC2(CC1)N=C(SCC(=O)Nc1cnc3ccccc3c1)C(c1ccc(Br)cc1)=N2`, the growth was 44.6%.

In the case of `Nc1c(C(=O)C[C@@H](N)CO)ccc2c1C(=O)CCO2`, the growth was -37.5% (active).

As for `Cc1ccncc1NC=O`, the growth was 103%.

As for `Cc1c2c(cc3c1[nH]c1ccccc13)C=NCC2`, the growth is 71.7%.

For `O=S1(=O)NCCCN1CCNc1nccc(-c2c(-c3cccc(O)c3)nc3sccn23)n1`, the growth was 98.9%.

`CCc1c(C)c2ccc(O)c(-c3cc(-c4ccccc4)c(C#N)c(=O)[nH]3)c2oc1=O`: the growth was 116%.

Consider `COc1ccc2nc3cc(Cl)ccc3c(NC(=O)CSc3ccc(Cl)cc3)c2c1`, for which the growth is -99% (active).

For the compound `C=CC(=O)N1CN(C(=O)C=C)CN(C(=O)C=C)C1`, the growth is 106%.

Turning to `CCCC(CCC)(C(N)=O)C(=O)O`, the growth was 104%.

Regarding `C=CCCCCOc1cccc(/C=C2\N=C3SCCCN3C2=O)c1`, the growth was 82.9%.
